The inhibition is the relative decrease from the control value, in per cent.

7 compounds from ChEMBL document CHEMBL1961873, “Compounds: GSK PKIS; Assays: Nanosyn kinase panel” (2012) can be followed below.

Assay [1] has as its target Calcium/calmodulin-dependent protein kinase type II subunit alpha (Homo sapiens) (UniProt Q9UQM7). Particulars: at 1 µM.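 Also: reported value is a mean percent inhibition of CAMK2A.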
Assay [2] addresses Calcium/calmodulin-dependent protein kinase type II subunit delta (Homo sapiens) (UniProt Q13557). The note with it: at 0.1 µM.
Assay [3] shares this target. The note with it: at 1 µM.
Assay [4] concerns the target T1, Calcium/calmodulin-dependent protein kinase type IV (Homo sapiens) (UniProt Q16566).
T1 sequence (whole entry): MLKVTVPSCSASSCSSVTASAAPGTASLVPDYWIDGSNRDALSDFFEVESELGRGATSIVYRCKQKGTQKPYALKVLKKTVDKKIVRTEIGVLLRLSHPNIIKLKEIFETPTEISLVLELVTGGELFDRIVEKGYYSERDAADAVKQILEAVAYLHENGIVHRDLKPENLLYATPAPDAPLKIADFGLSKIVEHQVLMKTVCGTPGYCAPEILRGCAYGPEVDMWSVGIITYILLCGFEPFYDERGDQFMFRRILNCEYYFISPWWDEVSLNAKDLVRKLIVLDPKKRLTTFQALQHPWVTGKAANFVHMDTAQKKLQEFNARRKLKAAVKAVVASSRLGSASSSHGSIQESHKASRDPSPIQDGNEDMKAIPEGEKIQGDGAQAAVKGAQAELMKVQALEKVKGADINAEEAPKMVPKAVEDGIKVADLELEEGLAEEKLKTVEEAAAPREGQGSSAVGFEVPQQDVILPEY
Particulars: at 0.1 µM.

In assay [5] the target is T1, Calcium/calmodulin-dependent protein kinase type IV (Homo sapiens). The note with it: at 1 µM.
Assay [6] has as its target T2, Serine/threonine-protein kinase Chk1 (Homo sapiens) (UniProt O14757).
T2 sequence (whole entry): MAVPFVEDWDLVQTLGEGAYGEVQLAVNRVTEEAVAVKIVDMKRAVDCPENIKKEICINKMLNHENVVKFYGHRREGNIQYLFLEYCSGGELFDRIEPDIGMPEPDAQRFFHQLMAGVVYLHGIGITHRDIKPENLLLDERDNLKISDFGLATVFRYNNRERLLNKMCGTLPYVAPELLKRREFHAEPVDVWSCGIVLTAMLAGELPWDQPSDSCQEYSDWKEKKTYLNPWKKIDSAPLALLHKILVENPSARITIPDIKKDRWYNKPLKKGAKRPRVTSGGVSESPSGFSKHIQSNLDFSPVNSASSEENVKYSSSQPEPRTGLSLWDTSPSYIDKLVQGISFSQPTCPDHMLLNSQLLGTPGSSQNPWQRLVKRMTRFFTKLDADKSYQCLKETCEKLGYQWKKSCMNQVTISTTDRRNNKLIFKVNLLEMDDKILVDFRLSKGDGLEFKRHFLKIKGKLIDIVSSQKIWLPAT
Particulars: at 0.1 µM.

Assay [7] has as its target T2, Serine/threonine-protein kinase Chk1 (Homo sapiens). The note with it: at 1 µM.
Assay [8] concerns the target Serine/threonine-protein kinase Chk2 (Homo sapiens) (UniProt O96017). The note with it: at 0.1 µM.
The target is the same in assay [9]. The note with it: at 1 µM.
Assay [10] concerns the target Death-associated protein kinase 1 (Homo sapiens) (UniProt P53355). Particulars: at 0.1 µM.
Assay [11] has the same target. The note with it: at 1 µM.
Assay [12] concerns the target T3, Serine/threonine-protein kinase DCLK2 (Homo sapiens) (UniProt Q8N568).
T3 sequence (whole entry): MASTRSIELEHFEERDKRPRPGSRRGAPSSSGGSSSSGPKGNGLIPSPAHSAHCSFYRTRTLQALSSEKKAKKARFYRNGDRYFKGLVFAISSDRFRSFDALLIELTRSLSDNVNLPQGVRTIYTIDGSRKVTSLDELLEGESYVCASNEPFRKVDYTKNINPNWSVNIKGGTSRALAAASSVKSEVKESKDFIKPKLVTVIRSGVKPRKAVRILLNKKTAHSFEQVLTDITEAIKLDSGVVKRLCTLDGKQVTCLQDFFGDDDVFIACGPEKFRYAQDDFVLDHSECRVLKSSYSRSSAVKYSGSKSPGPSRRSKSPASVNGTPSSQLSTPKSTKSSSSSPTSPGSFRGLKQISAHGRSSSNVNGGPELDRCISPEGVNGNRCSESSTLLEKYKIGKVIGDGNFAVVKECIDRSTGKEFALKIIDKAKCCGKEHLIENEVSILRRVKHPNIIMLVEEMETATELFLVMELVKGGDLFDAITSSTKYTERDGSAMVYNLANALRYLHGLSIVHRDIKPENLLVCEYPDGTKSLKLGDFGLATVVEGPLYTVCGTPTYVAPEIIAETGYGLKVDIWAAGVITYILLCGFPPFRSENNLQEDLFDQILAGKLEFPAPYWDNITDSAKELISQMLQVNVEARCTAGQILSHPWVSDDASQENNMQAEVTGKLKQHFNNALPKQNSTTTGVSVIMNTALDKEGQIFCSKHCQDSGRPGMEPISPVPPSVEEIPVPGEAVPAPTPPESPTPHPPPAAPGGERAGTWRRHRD
Particulars: at 0.1 µM.

The target in assay [13] is T3, Serine/threonine-protein kinase DCLK2 (Homo sapiens). Particulars: at 1 µM.
Assay [14] addresses MAP kinase-activated protein kinase 2 (Homo sapiens) (UniProt P49137). Particulars: at 0.1 µM.
For assay [15] the target is unchanged. Particulars: at 1 µM.
Assay [16] addresses MAP kinase-activated protein kinase 3 (Homo sapiens) (UniProt Q16644). The note with it: at 0.1 µM.
Assay [17] has the same target. The note with it: at 1 µM.
For assay [18], the target named is Serine/threonine-protein kinase MARK1 (Homo sapiens) (UniProt Q9P0L2). The note with it: at 0.1 µM.
Sequence of Serine/threonine-protein kinase MARK1 (Homo sapiens) (Q9P0L2 whole entry, looked up): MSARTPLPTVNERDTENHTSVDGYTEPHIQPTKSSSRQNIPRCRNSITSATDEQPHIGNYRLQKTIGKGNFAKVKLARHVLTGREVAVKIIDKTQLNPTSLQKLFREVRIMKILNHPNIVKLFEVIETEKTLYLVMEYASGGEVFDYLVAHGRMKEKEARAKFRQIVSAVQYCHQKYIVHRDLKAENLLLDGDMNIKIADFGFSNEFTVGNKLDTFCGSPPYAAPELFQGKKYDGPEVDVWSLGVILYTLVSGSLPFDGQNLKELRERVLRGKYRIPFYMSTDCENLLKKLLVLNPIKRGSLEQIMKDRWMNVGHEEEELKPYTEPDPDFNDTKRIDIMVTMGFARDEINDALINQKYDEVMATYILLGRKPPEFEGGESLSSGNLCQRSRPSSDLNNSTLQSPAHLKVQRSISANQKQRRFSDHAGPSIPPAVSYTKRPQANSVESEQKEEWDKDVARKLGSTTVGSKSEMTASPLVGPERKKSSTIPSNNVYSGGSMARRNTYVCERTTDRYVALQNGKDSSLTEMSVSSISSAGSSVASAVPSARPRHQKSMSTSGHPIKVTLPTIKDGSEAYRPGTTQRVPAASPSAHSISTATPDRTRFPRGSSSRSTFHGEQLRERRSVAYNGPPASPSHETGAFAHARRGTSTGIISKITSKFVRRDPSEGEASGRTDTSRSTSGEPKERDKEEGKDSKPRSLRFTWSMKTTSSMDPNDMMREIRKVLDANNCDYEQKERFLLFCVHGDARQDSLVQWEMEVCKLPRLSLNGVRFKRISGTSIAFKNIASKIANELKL
For assay [19] the target is unchanged. Particulars: at 1 µM.
The target of assay [20] is MAP/microtubule affinity-regulating kinase 3 (Homo sapiens) (UniProt P27448). The note with it: at 0.1 µM.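 Also: mean percent inhibition of MARK3 kinase activity, measured within the GSK PKIS screening panel.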
Sequence of MAP/microtubule affinity-regulating kinase 3 (Homo sapiens) (P27448 whole entry, looked up): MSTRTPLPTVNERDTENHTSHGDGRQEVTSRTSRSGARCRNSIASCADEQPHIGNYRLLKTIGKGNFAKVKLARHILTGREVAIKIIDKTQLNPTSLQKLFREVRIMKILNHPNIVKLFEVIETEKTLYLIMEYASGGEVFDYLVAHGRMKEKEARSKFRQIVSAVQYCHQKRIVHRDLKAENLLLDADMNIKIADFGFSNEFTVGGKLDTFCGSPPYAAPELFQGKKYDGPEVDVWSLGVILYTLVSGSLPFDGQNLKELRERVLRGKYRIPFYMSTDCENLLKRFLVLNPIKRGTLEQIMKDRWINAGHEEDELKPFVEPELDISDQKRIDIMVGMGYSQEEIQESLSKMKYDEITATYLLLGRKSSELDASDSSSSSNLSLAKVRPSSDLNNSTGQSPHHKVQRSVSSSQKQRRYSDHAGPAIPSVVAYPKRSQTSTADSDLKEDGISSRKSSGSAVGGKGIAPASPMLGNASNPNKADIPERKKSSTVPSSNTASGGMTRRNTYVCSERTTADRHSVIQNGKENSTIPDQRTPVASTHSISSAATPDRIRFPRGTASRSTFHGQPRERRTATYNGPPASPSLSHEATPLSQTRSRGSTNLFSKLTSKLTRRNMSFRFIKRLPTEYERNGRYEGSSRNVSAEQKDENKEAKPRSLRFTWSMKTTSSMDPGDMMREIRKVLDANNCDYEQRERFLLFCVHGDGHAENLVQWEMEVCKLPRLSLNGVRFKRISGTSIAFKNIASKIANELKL

Sequence of Death-associated protein kinase 1 (Homo sapiens) (P53355 whole entry, looked up): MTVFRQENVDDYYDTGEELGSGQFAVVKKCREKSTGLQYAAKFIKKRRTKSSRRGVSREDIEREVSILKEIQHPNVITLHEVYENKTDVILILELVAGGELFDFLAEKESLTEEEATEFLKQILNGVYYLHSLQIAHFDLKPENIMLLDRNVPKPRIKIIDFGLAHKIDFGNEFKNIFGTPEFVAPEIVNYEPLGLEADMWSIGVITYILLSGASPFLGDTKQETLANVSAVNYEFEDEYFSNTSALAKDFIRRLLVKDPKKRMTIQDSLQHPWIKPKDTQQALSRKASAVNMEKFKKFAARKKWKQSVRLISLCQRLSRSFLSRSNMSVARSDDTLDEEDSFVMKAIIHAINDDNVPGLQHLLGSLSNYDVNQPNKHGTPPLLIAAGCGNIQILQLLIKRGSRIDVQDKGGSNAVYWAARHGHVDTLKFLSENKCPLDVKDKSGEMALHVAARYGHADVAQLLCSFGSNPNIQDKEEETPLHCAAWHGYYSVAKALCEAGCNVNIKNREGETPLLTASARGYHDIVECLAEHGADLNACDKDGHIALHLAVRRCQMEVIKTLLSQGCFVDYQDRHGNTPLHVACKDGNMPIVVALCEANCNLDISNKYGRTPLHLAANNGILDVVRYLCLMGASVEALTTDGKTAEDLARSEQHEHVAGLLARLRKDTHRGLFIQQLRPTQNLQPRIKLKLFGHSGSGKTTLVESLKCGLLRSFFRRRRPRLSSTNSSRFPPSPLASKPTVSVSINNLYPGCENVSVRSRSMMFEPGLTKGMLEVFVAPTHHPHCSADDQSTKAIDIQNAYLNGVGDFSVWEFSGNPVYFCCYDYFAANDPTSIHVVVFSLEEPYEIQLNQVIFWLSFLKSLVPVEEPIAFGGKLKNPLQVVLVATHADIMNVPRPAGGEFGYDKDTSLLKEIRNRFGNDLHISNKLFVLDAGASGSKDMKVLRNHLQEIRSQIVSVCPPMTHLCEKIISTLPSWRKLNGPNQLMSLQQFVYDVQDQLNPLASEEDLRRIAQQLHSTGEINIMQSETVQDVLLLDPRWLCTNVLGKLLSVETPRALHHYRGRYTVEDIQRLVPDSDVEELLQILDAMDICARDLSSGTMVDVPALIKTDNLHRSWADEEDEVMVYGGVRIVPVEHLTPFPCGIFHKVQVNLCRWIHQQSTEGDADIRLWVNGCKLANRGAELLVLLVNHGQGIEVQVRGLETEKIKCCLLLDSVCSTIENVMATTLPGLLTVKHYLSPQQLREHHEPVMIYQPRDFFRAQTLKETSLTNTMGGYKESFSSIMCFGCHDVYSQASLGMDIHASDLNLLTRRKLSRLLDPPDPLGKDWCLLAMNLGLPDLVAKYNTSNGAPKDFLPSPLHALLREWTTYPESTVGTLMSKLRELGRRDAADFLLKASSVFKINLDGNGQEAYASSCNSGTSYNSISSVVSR
Sequence of Calcium/calmodulin-dependent protein kinase type II subunit delta (Homo sapiens) (Q13557 whole entry): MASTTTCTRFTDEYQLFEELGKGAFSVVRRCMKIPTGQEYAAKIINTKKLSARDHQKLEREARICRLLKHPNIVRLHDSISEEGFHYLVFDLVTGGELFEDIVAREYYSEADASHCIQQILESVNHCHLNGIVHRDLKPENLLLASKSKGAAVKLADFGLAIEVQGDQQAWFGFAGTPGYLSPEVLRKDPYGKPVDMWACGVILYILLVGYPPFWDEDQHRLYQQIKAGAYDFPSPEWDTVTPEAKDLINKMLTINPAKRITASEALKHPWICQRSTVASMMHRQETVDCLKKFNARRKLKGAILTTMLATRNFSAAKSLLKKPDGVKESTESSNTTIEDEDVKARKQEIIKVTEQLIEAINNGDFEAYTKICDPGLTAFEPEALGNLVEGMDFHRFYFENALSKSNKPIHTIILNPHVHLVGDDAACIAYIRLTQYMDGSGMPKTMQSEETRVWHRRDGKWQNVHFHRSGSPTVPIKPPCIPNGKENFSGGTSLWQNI
Sequence of Serine/threonine-protein kinase Chk2 (Homo sapiens) (O96017 whole entry): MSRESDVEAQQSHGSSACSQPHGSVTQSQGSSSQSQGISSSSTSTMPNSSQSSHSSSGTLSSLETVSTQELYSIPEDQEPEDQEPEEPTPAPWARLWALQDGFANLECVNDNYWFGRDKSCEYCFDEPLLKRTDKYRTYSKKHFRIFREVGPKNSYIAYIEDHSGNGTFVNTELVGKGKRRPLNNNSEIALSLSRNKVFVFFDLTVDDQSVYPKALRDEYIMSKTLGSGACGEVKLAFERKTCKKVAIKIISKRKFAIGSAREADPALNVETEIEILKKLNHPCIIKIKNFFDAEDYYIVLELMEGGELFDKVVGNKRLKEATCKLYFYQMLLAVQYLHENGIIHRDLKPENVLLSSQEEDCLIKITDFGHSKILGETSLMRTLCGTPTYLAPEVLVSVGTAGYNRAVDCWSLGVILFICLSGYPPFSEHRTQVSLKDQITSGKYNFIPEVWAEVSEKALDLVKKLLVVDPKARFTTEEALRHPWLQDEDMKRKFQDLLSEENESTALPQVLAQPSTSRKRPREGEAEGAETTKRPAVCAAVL
Sequence of MAP kinase-activated protein kinase 2 (Homo sapiens) (P49137 whole entry, looked up): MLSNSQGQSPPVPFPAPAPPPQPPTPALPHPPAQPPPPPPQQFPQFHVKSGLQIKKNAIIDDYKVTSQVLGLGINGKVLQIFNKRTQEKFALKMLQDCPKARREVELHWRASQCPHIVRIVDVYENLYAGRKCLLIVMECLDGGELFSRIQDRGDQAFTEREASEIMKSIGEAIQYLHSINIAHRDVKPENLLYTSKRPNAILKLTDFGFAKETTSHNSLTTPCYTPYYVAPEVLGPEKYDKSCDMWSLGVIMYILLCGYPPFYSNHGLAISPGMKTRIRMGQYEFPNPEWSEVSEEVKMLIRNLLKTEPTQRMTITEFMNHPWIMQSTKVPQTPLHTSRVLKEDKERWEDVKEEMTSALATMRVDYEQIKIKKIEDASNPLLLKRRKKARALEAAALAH
Sequence of Calcium/calmodulin-dependent protein kinase type II subunit alpha (Homo sapiens) (Q9UQM7 whole entry): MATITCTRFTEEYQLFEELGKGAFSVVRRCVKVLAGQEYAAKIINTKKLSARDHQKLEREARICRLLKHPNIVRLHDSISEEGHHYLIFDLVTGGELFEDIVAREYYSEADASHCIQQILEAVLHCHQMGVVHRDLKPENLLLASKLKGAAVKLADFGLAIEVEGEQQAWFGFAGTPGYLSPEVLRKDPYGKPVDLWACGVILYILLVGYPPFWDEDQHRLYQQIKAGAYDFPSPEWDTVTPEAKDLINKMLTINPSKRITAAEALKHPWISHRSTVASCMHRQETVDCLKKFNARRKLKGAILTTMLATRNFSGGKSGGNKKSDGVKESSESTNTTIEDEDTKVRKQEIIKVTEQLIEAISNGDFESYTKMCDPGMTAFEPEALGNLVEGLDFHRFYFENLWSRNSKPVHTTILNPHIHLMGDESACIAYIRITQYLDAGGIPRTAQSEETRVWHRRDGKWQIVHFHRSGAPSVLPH

On to `Cc1ccc2c(-c3ccnc(Nc4ccccc4)n3)c(-c3ccc(F)cc3)nn2n1`, for which the inhibition in assay [1] is 4.16%; in assay [2], 3.9%; in assay [3], 4.15%; in assay [4], -0.02%; in assay [5], 1.87%; in assay [6] it was 2.71%. In addition, the inhibition came out at 4.19% in [7]; 2.15% in [8]; 2.4% in assay [9]; 3.42% in [10]; 5.85% in [11]; 1.21% in [12]. Besides, the inhibition was found to be 1.97% in [13]; 1.27% in assay [14]; 1.49% in assay [15]; 32.5% in assay [16]; 36% in assay [17]; 2.17% in assay [18]. Besides, the inhibition in assay [19] is 2.96%; in assay [20], 3.81%.

In the case of `CCN1CCC(CC(=O)Nc2n[nH]c3nnc(-c4cccc(F)c4F)cc23)CC1`, the inhibition was -0.76% in assay [1]; 2.44% in assay [2]; 0.77% in assay [3]; 2.76% in assay [4]; -0.58% in assay [5]; 1.72% in [6]. The inhibition in [7] is -1.03%; in assay [8], 1.92%; in [9] it was 0.24%; in assay [10] it was 3.62%; in [11] it was 3.28%; in assay [12], -0.85%. The inhibition is 1.18% in assay [13]; 1.15% in assay [14]; 0.52% in assay [15]; 1.74% in assay [16]; 0.62% in assay [17]; 1.89% in assay [18]. The inhibition in assay [19] came out at 2.48%; in [20], 2.14%.

`COc1ccc(-c2cc(-c3c[nH]nc3-c3ccccn3)ccn2)cc1`: the inhibition in assay [1] was 6.7%; in [2], 3.82%; in assay [3], 3.97%; in assay [4], -2.15%; in [5], -3.38%; in assay [6], 3.08%. Moreover, the inhibition in assay [7] worked out at 6.57%; in assay [8] it was 3.42%; in [9] it was 4.49%; in [10], 5.21%; in [11], 6.22%; in [12], 2.08%. Besides, the inhibition in assay [13] was determined as 0.82%; in assay [14], 2.82%; in assay [15], 2.73%; in [16], 6.42%; in assay [17], 14%; in assay [18], 5.2%. Further, the inhibition in assay [19] stood at 7.25%; in [20], 5.15%.

With `Clc1ccc(-c2nn3ncccc3c2-c2ccnc(Nc3ccccc3)n2)cc1`, the inhibition in [1] was 0.86%; in [2], 1.7%; in [3] it was 1.08%; in [4], 4.89%; in [5], -0.99%; in [6], -0.54%. In addition, the inhibition is -0.93% in assay [7]; 0.52% in assay [8]; 1.08% in [9]; 0.42% in assay [10]; -0.24% in assay [11]; 1.9% in [12]. Moreover, the inhibition in [13] was 6.65%; in assay [14], 0.42%; in assay [15], -0.09%; in [16], 22.4%; in assay [17], 32.1%; in assay [18], 1.31%. For the same compound, the inhibition was 0.37% in assay [19] and -2.23% in [20].

Take `c1ccc(-c2nc3n(c2-c2ccc4c(c2)OCO4)CCC3)nc1`: the inhibition was 0.36% in assay [1]; 1.63% in assay [2]; 0.93% in assay [3]; 0.61% in assay [4]; -0.72% in assay [5]; 3.23% in [6]. For the same compound, the inhibition is 3.51% in assay [7]; -0.09% in [8]; 0.94% in assay [9]; 1.93% in assay [10]; 1.91% in assay [11]; 0.33% in assay [12]. In addition, the inhibition in assay [13] amounted to 2.8%; in [14] it was 1.38%; in assay [15], 1.27%; in [16] it was 3.55%; in assay [17], 3.33%; in assay [18], 1.87%. The values for the inhibition in assay [19] and in assay [20] were 4.07% and 2.01%, respectively.

Regarding `NS(=O)(=O)c1ccc(Nc2ncc(-c3ccccc3)o2)cc1`, the inhibition in assay [1] was 4.77%; in assay [2] it was 2.92%; in [3], 7.79%; in assay [4], -0.86%; in [5] it was -0.71%; in assay [6], 0.75%. Moreover, the inhibition was 7.56% in assay [7]; 1.94% in assay [8]; 3.97% in assay [9]; 3.79% in assay [10]; 4.56% in assay [11]; 1.31% in assay [12]. The inhibition was found to be 1.65% in assay [13]; 1.62% in assay [14]; 1.99% in [15]; 2.89% in assay [16]; 2.39% in assay [17]; 3.62% in assay [18]. The inhibition in assay [19] worked out at 12.9%; in assay [20], 4.38%.

`COc1cc2ncn(-c3cc(OCc4ccccc4C(F)(F)F)c(C(=O)N(C)C)s3)c2cc1OC`: the inhibition in assay [1] is -0.49%; in [2], -1.72%; in [3] it was 1.17%; in [4], 0.72%; in assay [5] it was 3.28%; in [6] it was -1.48%. In addition, the inhibition in assay [7] is 1.32%; in assay [8], -0.7%; in assay [9], -0.07%; in assay [10] it was -0.75%; in assay [11], -1.63%; in [12], -2.64%. The inhibition was 3.14% in assay [13]; -0.07% in [14]; -0.4% in [15]; -1.65% in assay [16]; 0.87% in assay [17]; 0.44% in [18]. Besides, the inhibition in assay [19] is 1.45%; in assay [20], 0.15%.
